High-throughput results from PubChem.
HT1080NT lethal: kills 2HG-producing HT-1080-NT fibrosarcoma cells. HT-1080-NT fibrosarcoma viability, CellTiter-Glo ATP luminescence, 48 h. Potency, µM (series often up to 46.1 µM), for the others: at the top dose activity, negative = less viability, usual class: cytotoxic. 360,000 compounds, 1.6% hits;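 also: NT is the 2HG producing partner of a matched IDH1 knockdown line; potency is read from the fitted curve at half-maximal effect; 0% = DMSO-treated cells and -100% = media-only wells without cells; nearly all actives have a fitted effect of over 55% in size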
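Viability of the 2HG-overproducing fibrosarcoma line after 48 hours of compound exposure at 37 degrees C was determined by luminescence with CellTiter-Glo, and concentration-effect curves were then fitted and categorized.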
IL1B secr inh: blocks inflammasome-driven IL-1 beta release; THP-1 LPS/ATP IL-1B secretion, AlphaLISA, 16 h; hits give low values; activity change, % at 57.5 µM; 360,000 compounds, 4.7% hits; AID 743279; in the data active = activity change below about -50%; inconclusive = mostly about -30% to -49%
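THP-1 cells pretreated 1 hr with compounds (up to 57.5 uM final), then stimulated with LPS (250 ng/mL final) plus ATP (1.25 mM final); secreted IL-1B measured by AlphaLISA after 16 hr, decreased signal indicating inhibition.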
HT1080 IDH1KD tx: HT-1080 IDH1 knockdown cell toxicity (counter line); AID 686971; HT-1080 IDH1 knockdown viability, ATP luminescence, 48 h; 360,000 compounds, 2% hits; Potency, µM (highest dose often 46.1 µM), inactives show top-dose activity, negative = toxicity, hits mostly cytotoxic;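 also: potency is read from the fitted curve at half-maximal effect; 0% = DMSO wells and -100% = cell-free medium wells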
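Cytotoxicity counter-line: IDH1KD HT-1080, 48 h, CellTiter-Glo. Curves classed by r2, magnitude and activity.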
TDP1 cell noCPT: qHTS for Inhibitors of human tyrosyl-DNA phosphodiesterase 1 (TDP1): qHTS in cells in absence of CPT. Potency, µM (series often up to 46.2 µM), without a hit: top-dose activity change, negative = growth inhibition, most hits filed as inhibitors. DT40 Tdp1-/- hTDP1 cells, no CPT, ATP luminescence, 48 h. 420,000 compounds, 15% hits; also: potency is read from the fitted curve at half-maximal effect; nearly all actives have a fitted effect of over 55% in size
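No-CPT arm: Tdp1-/-;hTDP1 DT40 cells (400/well) plus compounds, incubated ≥48 hr at 37 °C. Readout CellTiter-Glo luminescence.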
TDP1 cell CPT: growth inhibition of DT40 Tdp1-/-;hTDP1 cells with camptothecin (screen for TDP1 inhibitors); chicken DT40 Tdp1-/-;hTDP1 cells + 20 nM CPT, ATP luminescence, 48 h; Potency, µM (doses to about 46.2 µM), inactives show at the top dose activity change, negative = growth inhibition, usual class: inhibitors; 420,000 compounds, 12% hits; AID 686979; also: potency is read from the fitted curve at half-maximal effect; nearly all actives have a fitted effect of over 55% in size
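Cell growth measured by CellTiter-Glo luminescence after a minimum 48 h, 37 C compound exposure with 20 nM CPT in Tdp1-knockout DT40 cells stably expressing hTDP1, seeded 400/well; qHTS titration format.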
An asterisk follows results filed as active; ? = inconclusive; . = no result given; ! = not confirmed by another sample; [ ] = another dose, or the depositor's remark. Compounds with a hit are over-represented: about 19% of the library has one in this group of screens. Unless noted, calls follow the shape of the dose curve; as a rule, active = well fitted curve in the direction sought with a large enough effect; inconclusive = small, poorly fitted or top-dose-only effect, or another doubt; inactive = no such curve, though single readings can be large; an effect the other way counts as inactive or inconclusive. Unless noted, % is scaled to controls: 0 for no effect and ±100 for the full control effect.

SMILES	HT1080NT lethal	IL1B secr inh	HT1080 IDH1KD tx	TDP1 cell noCPT	TDP1 cell CPT
CCC(=O)Nc1ccc(C)cc1-c1nc2ccccc2n(C(C)C(=O)Nc2ccccc2CC)c1=O (stereo not drawn)	.	.	.	21µM*	18µM*
O=C(COc1ccccc1Cl)NNC(=O)Cn1[nH]c(=O)c2ccccc2c1=O	4%	6	4%	?	9.2µM*
COc1ccc(C(=O)NCc2nc(-c3cccc(NC(=O)c4ccc(C)s4)c3)oc2C)cc1	.	.	.	15µM*	0%[9.04 µM]
CCc1cccc(NC(=O)CCc2c(C)nc3c(c2C)c(=O)n(C)c(=O)n3C)c1	.	.	.	?	23µM*
Cc1ccc(S(=O)(=O)N2CCCCC2)cc1NC(=O)c1ccco1	-13%	-17	-2%	-24%	-12%
COc1ccc(Oc2nc3c(c(=O)n(Cc4ccccc4Cl)c(=O)n3C)n2C)cc1	.	.	.	6.5µM*	?
O=C(Nc1ccn(CCCNCC(c2ccccc2)c2ccccc2)c(=O)n1)OCc1ccccc1	?	?	?	23µM*	?
COc1ccc(-n2ncc(N(C)n3cccc3)c(Cl)c2=O)cc1	10%	-14	17%	?	?
COCCNC(=S)NNc1cccc(C(=O)O)c1	4%	11	-1%	?	?
Cc1nn(-c2ccccn2)c2c1-c1nc(N)sc1CC2	.	.	.	18µM*	20µM*
CCCNC(=O)c1cc(C2CCCCN2C(=O)c2ccc(C#N)cc2)on1 (stereo not drawn)	15%	-10	4%	-5%	4%
Cc1cc2ccccc2c(=O)n1CC(=O)N1CCN(c2cccc(Cl)c2)CC1	10%	-3	22%	-25%	-1%
Cc1ccc(Sc2cc(C(=O)NCCN(C)C)c3ccccc3n2)cc1	?	-29	-23%	?	?
O=C(CSc1nnc(-c2ccccn2)n1Cc1ccco1)c1ccccc1	-2%	-8	2%	?	?
O=[N+]([O-])c1ccc(NC(=S)NCc2ccc(F)cc2)cc1	?	-100*	23µM*	15µM*	?
O=S1(=O)c2ccc(Br)cc2N2CC[C@H](C2)N1Cc1ccc(Cl)cc1	?	62	7.3µM*	1.6µM*	1.3µM*
COc1ccnc(CSC(N)=Nc2ccccc2C(F)(F)F)c1	-11%	3	-17%	15µM*	26µM*
CCOCCCn1c(SCC(=O)Nc2cccc(OC)c2)nc2ccccc2c1=O	9%	0	-6%	?	?
COc1cccc2cc(-c3nc4ccc(C)cc4[nH]3)c(=O)oc12	.	.	.	?	-10%
O=C(NC1CC1)c1ccc(CS(=O)c2ccccc2)o1 (stereo not drawn)	-5%	-28	-3%	-17%	1%
O=C(OCc1cc(=O)n2nc(-c3cccs3)sc2n1)c1ccccc1Cl	.	.	.	-9%	-6%
COc1ccc([N+](=O)[O-])cc1N(CC(=O)NC(C(C)C)C(C)C)S(C)(=O)=O	4%	-7	0%	-18%	-1%
CC(C)(C)NC(=O)c1cc(-c2ccccc2)n[nH]1	-1%	-9	0%	-2%	-7%
Cc1ccc(S(=O)(=O)N(C)c2ccc(OC(C)C(=O)N(C)c3ccccc3)cc2)cc1 (stereo not drawn)	1%	6	-8%	18µM*	15µM*
O=c1cc(C(O)C[N+](=O)[O-])occ1OCc1ccccc1 (stereo not drawn)	0%	.	12%	?	-83%
SMILES	HT1080NT lethal	IL1B secr inh	HT1080 IDH1KD tx	TDP1 cell noCPT	TDP1 cell CPT
COc1ccc(NC(=O)C2CC3CCC2C3)c(OC)c1 (stereo not drawn)	0%	-22	-5%	3%	-3%
Cc1cccc(-n2c(N)c(-c3nc4ccccc4n3C)c3nc4ccccc4nc32)c1	3%	19	-1%	?	?
CCc1cc(-c2n[nH]c(=S)n2-c2ccccc2C)cs1	11µM*	34	?	-29%	-25%
COc1cccc(NC(=O)c2cccc(C(=O)Nc3cccc(OC)c3)n2)c1	-2%	0	1%	-16%	5%
FC(F)(F)c1ccccc1Cc1c(-c2cccc(Cl)c2)nc2ccc(Cl)cn12	11%	23	9%	?	?
Cc1ccc(CN2CCCn3nc(C(=O)NC(C)C)cc3C2=O)cc1	.	.	.	-22%	-11%
CCc1ccc(-n2c(N3CCN(c4ccc(F)cc4)CC3)nc3ccccc3c2=O)cc1	.	.	.	12µM*	23µM*
O=C(Cn1nc(Cc2ccncc2)c2ccccc2c1=O)Nc1cccnc1Cl	10%	?	15%	13%	-25%
COc1ccc(CCNC(=O)c2ccc3[nH]c(C)c(C)c3c2)cc1OC	.	.	.	23µM*	?
CC1(C)CCC[C@]2(C)C(CS(=O)c3ccccc3)=C(C=O)CC[C@@H]12 (stereo partly drawn)	-11%	?	-21%	21µM*	?
O=C(COC(=O)/C=C/c1ccco1)NCCc1ccccc1	20%	-7	2%	3%	-3%
COc1ccc(OC)c(S(=O)(=O)Nc2c(C)n(C)n(-c3ccccc3)c2=O)c1	21%	13	10%	-6%	27%
COc1ccc(CCNC(=O)C(=O)NCC2OCCN2S(=O)(=O)c2ccc3c(c2)OCCO3)cc1OC (stereo not drawn)	1%	3	1%	?	?
Cc1ccc(Nc2nc3ccccc3c(=O)s2)cc1C	-4%	0	-1%	12µM*	16µM*
CCOC(=O)N1CCN(S(=O)(=O)CCNC(=O)c2ccc(F)cc2)CC1	-2%	15	11%	-20%	-5%
COc1ccc(C(CNC(=O)C(C)c2ccc3cc(OC)ccc3c2)N(C)C)cc1 (stereo not drawn)	-19%	-21	-11%	?	-25%
CCc1noc(-c2ccc(N3CCC(C)CC3)c([N+](=O)[O-])c2)n1	.	.	.	?	18µM*
C[C@H]1CCC(=O)N([C@H](COc2ccccc2)Cc2ccccc2)CC1	-5%	-4	-14%	16µM*	18µM*
Cc1ccc(OCc2nc3ccccc3n2CC(C)C)cc1	.	.	.	23µM*	?
CNC(=S)N(CCc1c(C)[nH]c2ccc(C)cc12)Cc1cccnc1	5%	-9	-4%	-27%	-29%
